According to PubChem BioAssay (NCI):
This is part of a sample that, as a whole, favours compounds with a hit. Of some 83,000 tested, about 20% had one in any assay.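 Each cell line was grown in a 96-well plate and treated with one concentration of compound for 48 hours. Values below 10 were considered active.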 Active and inactive are the calls of the source.

system: T-47D breast; assay: NCI-60 one-dose screen, 48 h (100 = growth as untreated, 0 = no growth, -100 = all killed); conditions: 10 µM unless noted

Structure (SMILES) | growth
COc1ccc(/C=N/NC(=O)Cn2c(-c3ccc(S(C)(=O)=O)cc3)nc3ccccc32)cc1 | 102% (inactive)
CN(C)CCCn1c2c(c3ccncc3c1=O)C(=O)c1ccccc1-2 | -12.3% (active)
OC1(c2ccccc2)c2ccccc2N(c2ccccc2)c2ccc(Cl)cc21 (centres undefined) | -85.1% (active)
CC1(/C=C/c2ccc(-c3ccccc3)cc2)CCn2cnc3ncnc(c32)N1O (centres undefined) | 37.8% (inactive)
C=C1C(=O)O[C@H]2[C@H]1CC/C(COC(=O)/C=C\C(=O)NCc1ccc(Cn3c(=O)sn(CCCCl)c3=O)cc1)=C\CC[C@@]1(C)O[C@@H]21 | 61.5% (inactive)
C#Cc1cccc(NC(=O)C2CCCCN2C(=O)CCl)c1 (centres undefined) | -4.16% [8.25 µM] (active)
O=C1CCCC1[n+]1ccccc1 (centres undefined) | 43.5% (inactive)
N#C/C(=C\c1ccc(-c2cccc(Cl)c2)o1)C(=O)Nc1ncc(Cc2ccc(Cl)cc2)s1 | 20.7% (inactive)
O=S(O)c1cc(Cl)cc(Cl)c1OCc1ccccc1 | 102% (inactive)
O=C(C1=Cc2cc3ccccc3n2Cc2cnnn21)c1ccc(F)cc1 | 95% (inactive)
CC(C)Cc1nc(Nc2ccccc2)[nH]c(=O)c1C#N | 40.8% (inactive)
C[N+]1=C(/C=C/c2ccccc2Cl)C(C)(C)c2ccccc21 | 86.4% (inactive)
CSc1ccc(N2C(=N)C(=S)N(c3ccc(C)cc3)C2=O)cc1 | 83% (inactive)
CC[C@H](Nc1nc(N)nc(C)c1C#N)c1nc2cccc(CN(C)c3ncc(C(=O)NO)cn3)c2c(=O)n1-c1ccccc1 | -23.1% (active)
